The term viability denotes a read-out of living cells in per cent, often relative to untreated cells.

Structures are written as SMILES. Inconclusive results are not listed. The source made the active and inactive calls. The call rests on the fitted dose curve; in most records, active means well fitted inhibition curve with a large enough effect; inconclusive means small, poorly fitted or top-dose-only effect; inactive means no such curve, though single readings can be large or run the other way.
Further: nearly all actives have a fitted effect of over 35% in size.
Potency means the concentration at half of the fitted maximal effect.

One experiment can be described thus: BET inhibitor-based combinations targeting novel dependencies in MECOM-rearranged (r) AML: SET-2 cell line (AID 2202231).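 On viability: plate controls were DMSO treated cells for no effect and wells without cells for full effect.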 As to conditions: SET-2 AML cells viability, CellTiter-Glo luminescence, 48 h; viability: active compounds read low, concentration not given here. The method in brief:
(§1)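 Viability of cells (500 per well) is scored by luminescent CellTiter-Glo at 48 hr post-dosing. Eleven-point titrations are normalized to DMSO and empty controls and reduced to AUC values.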
In general terms: Cellular ATP, detected with luciferase, serves as a proxy for viable cell number.
For `NC(=O)c1cc(F)cc2c1C(=O)N(C1CCN(C3CCC(F)(F)CC3)CC1)C2`, the viability was 106% (inactive).
On the same count and under the same terms, the result for `CN1C(=O)[C@@H](NC(=O)c2cc(Cc3ccccc3)on2)COc2ccccc21` reads 73.2% (inactive).
Still for that read-out and setting: the result for `C=CC(=O)N1CCC(CNc2ncnc(N)c2-c2ccc(Oc3ccccc3)cc2)CC1` reads 101% (inactive).
Same read-out and setting: the result for `CC[C@H]1OC(=O)[C@H](C)C(=O)[C@H](C)[C@@H](O[C@H]2O[C@H](C)C[C@H](N(C)C)[C@H]2O)[C@](C)(OC)C[C@@H](C)C(=O)[C@H](C)[C@H]2N(CCCCn3cnc(-c4cccnc4)c3)C(=O)O[C@]12C` reads 101% (inactive).
As to `Cc1ccc(C2=Nc3ccc(Cl)cc3OC2)cc1`, the Potency was 8.33 µM (active).

Another experiment in a line: BET inhibitor-based combinations targeting novel dependencies in MECOM-rearranged (r) AML: OCI-AML3 cell line (AID 2202232).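 On viability (% of control): plate controls were DMSO vehicle wells for no effect and wells without cells for full effect.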 As to conditions: CellTiter-Glo luminescence, 48 h; Potency: OCI-AML3 viability; series mostly up to 46 µM; viability (% of control): at the top concentration. The method in brief: as §1
For `c1ccc2c(Cc3c[nH]c4ccccc34)c[nH]c2c1`, the “viability (% of control)” value was 106% (inactive).
For the molecule `O=C1CC(c2c[nH]c3ccc(F)cc23)C(=O)N1` (centres undefined), the “viability (% of control)” value is 84.2% (inactive).
Turning to `CC(C)(c1ccc(OCC(O)CO)cc1)c1ccc(OCC(O)CCl)cc1` (centres undefined), the “viability (% of control)” value was 70.9% (inactive).
In the case of `O=C(Nc1cccc(C(F)(F)F)c1)c1cccc2cc(Oc3cc(CO)ncn3)ccc12`, the “viability (% of control)” value is 146% (inactive).
Same read-out and setting: the value for `Cc1[nH]nc2ncc(C(=O)N3CCC[C@H]3c3ccc(Cl)cc3)cc12` was 117% (inactive).
With `C#C[C@]1(O)CC[C@H]2[C@@H]3[C@H](C)CC4=C(CCC(=O)C4)[C@H]3CC[C@@]21C`, the Potency is 16.6 µM (active).
Same read-out and setting: the result for `CN(Cc1cnc2nc(N)nc(N)c2n1)c1ccc(C(=O)N[C@@H](CCC(=O)O)C(=O)O)cc1` reads 0.0468 µM (active).
As to `c1ccc(-c2nn3c(c2-c2ccnc4cc(OCCN5CCOCC5)ccc24)CCC3)nc1`, the “viability (% of control)” value was 76.2% (inactive).
For `Nc1nc(N)c2nc(-c3cccc(Cl)c3)c(N)nc2n1`, the Potency is 2.95 µM (active).

Source of the values: PubChem BioAssay (NCATS).
